Measured values from PubChem BioAssay (Tox21).
Results filed as inconclusive are left out. Unmarked numbers belong to inactive results. Active and inactive are the calls of the source. The call rests on the fitted dose curve; in most records, active means well fitted cell-killing curve with a large enough effect in the repeat runs; inconclusive means weak or mixed curves, or effect the other way; inactive means flat fitted curve, though single readings scatter.

Assay: qHTS assay to identify small molecule agonists of the androgen receptor (AR) signaling pathway in the presence of an antagonist - cell viability counter screen (AID 1259379); further: nearly all actives have a fitted effect of over 25% in size
Conditions: MDA-kb2 viability, CellTiter-Fluor, 16 h; series mostly up to 92.4 µM; activity change, negative = cytotoxicity: at the top concentration
Description: National Center for Advancing Translational Sciences [NCATS]
NIH Chemical Genomics Center [NCGC]
U.S. Environmental Protection Agency [EPA]
National Institutes of Environmental Health Sciences [NIEHS]
National Toxicology Program [NTP]
U.S. Food and Drug Administration [FDA]
Androgen receptor (AR) is an important member of nuclear receptor family. Its signaling plays a critical role in AR-dependent prostate cancer and other androgen related diseases. Considerable attention has been given in the past decades to develop methods to study and screen for the environmental chemicals that have the potential to interfere with metabolic homeostasis, reproduction, developmental and behavioral functions. Therefore AR binding assay for screening against androgen agonists and antagonists can be used to identify potential endocrine disruptors.
MDA-kb2 cells (from ATCC, deposited by Wilson et al.) are human breast carcinoma cells that were stably transfected with a luciferase reporter gene under control of the MMTV promoter that contains response elements for both androgen receptor (AR) and glucocorticoid receptor (GR). This particular screening for measuring luciferase reporter gene activity using MDA-kb2 cells against Tox21 10K library compounds is a confirmation study on agonist mode screening in the presence of AR-antagonist compound (Nilutamide) at 3.0uM final concentration. The cytotoxicity of the compounds was tested in parallel by measuring the cell viability using CellTiter-Fluor assay system (Promega, Madison, WI) in the same wells.
Tox21 Assay Protocol Summary:
MDA-kb2 cells (cells cultured without CO2) were dispensed at 3,000 cells/well in 4uL of culture medium into white wall/solid-bottom 1536-well plates (Corning Life Sciences, Corning, NY) using a Multidrop Combi (Thermo Fisher Scientific Inc., Waltham, MA) dispenser. The assay plates were incubated at 37C and 0% CO2 for 5hr. One uL of 3.0uM (final concentration) Nilutamide or assay buffer was added using two separate tips of Flying Reagent Dispenser (FRD, Aurora Discovery, San Diego, CA). Then 23nL of compounds dissolved in DMSO at 15 concentrations and positive controls were transferred to the assay plates using a Pintool station (Wako, San Diego, CA). The assay plates were incubated at 37C and 0% CO2 for 16 hr. After 15hr incubation at 37C, 1uL/well CellTiter-Fluor reagent (Promega Corporation) was added to each well of the assay plates using FRD. After 1hr incubation at 37C and 0% CO2, the fluorescence signal was measured using a ViewLux plate reader (PerkinElmer, Shelton, CT).
On the % scale 0 is the no-effect control and ±100 the full control effect; potency means the concentration at half of the fitted maximal effect.

In the case of CCC[CH2][Sn]([CH2]CCC)([O]C(C)=O)[O]C(C)=O, the Potency is reported as 0.978 µM (active).
For ClC1=C(Cl)[C@]2(Cl)[C@H]3[C@H]([C@@H]4C=C[C@H]3C4)[C@@]1(Cl)C2(Cl)Cl, the Potency was “inactive”.
With CC(=O)[O][Pb]([c]1ccccc1)([c]1ccccc1)[c]1ccccc1 the Potency was 7.7 µM (active).
For CN(C)c1ccc(N)cc1, the Potency was 59.6 µM (active).
With CC(C)N(C(=O)CCl)c1ccccc1 the Potency was 54.5 µM (active).
With Oc1cc(Cl)c(Cl)c(Cl)c1Cl the Potency was 59.7 µM (active).

Going from CCOP(=S)(OCC)SC(CCl)N1C(=O)c2ccccc2C1=O (stereo not given) to CCN(CC)CCc1c[nH]c2ccccc12, the “activity change, negative = cytotoxicity” value falls from 0.728% to -2.58%.

Going from CCCCn1cc[n+](C)c1.[Cl][Fe-]([Cl])([Cl])[Cl] to CCCCCCC[CH2][Sn]([Cl])([Cl])[CH2]CCCCCCC, the “activity change, negative = cytotoxicity” value falls from 1.21% to -1.1%.

First: Clc1ccc(C(c2ccc(Cl)cc2)C(Cl)Cl)cc1
Second: Oc1cc(Cl)cc(Cl)c1
The “activity change, negative = cytotoxicity” value of the first is higher: -0.298% for the first, -7.36% for the second.

Going from COP(=S)(NC(C)C)Oc1ccc(C)cc1[N+](=O)[O-] (stereo not given) to COP(=S)(OC)Oc1ccc([N+](=O)[O-])c(C)c1, the “activity change, negative = cytotoxicity” value falls from -1.62% to -9.78%.

Compared with O=[N+]([O-])c1cccc2cccc([N+](=O)[O-])c12, Oc1cccc(Cl)c1Cl is lower in “activity change, negative = cytotoxicity” value: 0.875% for the first, -2.9% for the second.

Going from Brc1ccc(Oc2ccc(Br)cc2Br)c(Br)c1 to CC(C)C(Nc1ccc(C(F)(F)F)cc1Cl)C(=O)OC(C#N)c1cccc(Oc2ccccc2)c1 (stereo not given), the “activity change, negative = cytotoxicity” value falls from 2.86% to -0.68%.

Going from C#CCO to ClSC(Cl)(Cl)Cl, the “activity change, negative = cytotoxicity” value rises from -1.7% to 3.79%.

First: COC(=O)c1ccccc1S(=O)(=O)NC(=O)Nc1nc(C)nc(OC)n1
Second: COc1nc(C)nc(NC(=O)NS(=O)(=O)c2ccccc2Cl)n1
The “activity change, negative = cytotoxicity” value of the first is higher: 1.55% for the first, 1.39% for the second.

First: Nc1nc(N)nc(Cl)n1
Second: CCOP(=S)(OCC)Oc1cc(C)nc(N(CC)CC)n1
The “activity change, negative = cytotoxicity” value of the first is higher: -0.267% for the first, -0.877% for the second.

First: O.O.O.O.O.O.O.O=S(=O)([O-])[O-].[Co+2]
Second: CC(=O)[O-].CC(=O)[O-].O.O.O.[Pb+2]
The “activity change, negative = cytotoxicity” value of the first is higher: 0.413% for the first, -3.36% for the second.

First: CSC(=O)c1c(C(F)F)nc(C(F)(F)F)c(C(=O)SC)c1CC(C)C
Second: CC(Cc1ccc(OCC(=O)O)cc1)NCC(O)c1csc(C(F)(F)F)n1 (stereo not given)
The “activity change, negative = cytotoxicity” value of the first is higher: -5.04% for the first, -8.1% for the second.

Compared with CNC(=O)Oc1cc(C)cc(C(C)C)c1, Cc1nn(-c2cc(NS(C)(=O)=O)c(Cl)cc2Cl)c(=O)n1C(F)F is higher in “activity change, negative = cytotoxicity” value: -10.4% for the first, 2.55% for the second.

For O=S1OCC2C(CO1)C1(Cl)C(Cl)=C(Cl)C2(Cl)C1(Cl)Cl (stereo not given), the “activity change, negative = cytotoxicity” value was -9.75%.

First: CN1C2CCC(C)(C)C1CC(OC(=O)C(O)(c1cccs1)c1cccs1)C2 (stereo not given)
Second: CCN(CC)C(=O)N[C@@H]1C=C2c3cccc4[nH]cc(c34)C[C@@H]2N(C)C1
The “activity change, negative = cytotoxicity” value of the first is lower: 0.645% [at 42.5 µM] for the first, 0.741% [at 42.5 µM] for the second.

First: O=C(N[C@@H]1N=C(c2ccccc2F)c2cccc3c2N(CC3)C1=O)c1cc2ccccc2[nH]1
Second: CN1C(=O)[C@@H](NC(=O)c2cc3ccccc3[nH]2)N=C(c2ccccc2)c2ccccc21
The “activity change, negative = cytotoxicity” value of the first is lower: -2.34% [at 42.5 µM] for the first, -1.9% [at 42.5 µM] for the second.

First: Clc1cc(Cl)c(-c2cc(Cl)c(Cl)cc2Cl)cc1Cl
Second: CCN(CC)Cc1nccn1-c1ccc([N+](=O)[O-])cc1C(=O)c1ccccc1Cl
The “activity change, negative = cytotoxicity” value of the first is higher: 1.22% [at 42.5 µM] for the first, -2.26% [at 42.5 µM] for the second.

First: CC(Cc1ccccc1)N(C)Cc1ccco1 (stereo not given)
Second: O=C(CCCCl)c1ccc(F)cc1
The “activity change, negative = cytotoxicity” value of the first is higher: 1.39% [at 42.5 µM] for the first, -0.309% [at 42.5 µM] for the second.

For CC(C)C(Br)C(=O)NC(N)=O (stereo not given), the “activity change, negative = cytotoxicity” value was 2.54% [at 42.5 µM].
